Measured values taken from the supplement of paper PMC6555819.

Key:
Assay in all cases: PBM binding z-score (relative to random genomic background probes); higher = stronger binding; sequences stand for … in GC…GCGATTGACAGCGTAGAATGAAGG
[1] = test system: RARb homodimer (NR concentration 270 nM)
How it was run: (§1)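 Scanned fluorescence from custom Agilent 4×180K protein-binding microarrays was regression-normalized. Binding z-scores use random background probes as reference. Ligand-free nuclear receptor dimers were incubated on the arrays for 1 h and detected with antibodies against each partner (one per run).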

[2] = test system: RARg:RXRa (NR concentration 270 nM, RXRa partner concentration 90 nM)
How it was run: as §1

[3] = test system: RARg homodimer (NR concentration 270 nM)
How it was run: as §1

[4] = test system: RXRa DBDmut IVT, anti-RXR (DBD mutation: RXRa K156A/R161A, NR concentration 90 nM)
How it was run: as §1

[5] = test system: RXRa homodimer (NR concentration 180 nM)
How it was run: as §1

[6] = test system: THRa:RXRa (NR concentration 90 nM, RXRa partner concentration 90 nM)
How it was run: as §1

[7] = test system: THRa homodimer (NR concentration 90 nM)
How it was run: as §1

[8] = test system: VDR homodimer (NR concentration 270 nM)
How it was run: as §1

Row | Sequence | PBM binding z-score [1] | PBM binding z-score [2] | PBM binding z-score [3] | PBM binding z-score [4] | PBM binding z-score [5] | PBM binding z-score [6] | PBM binding z-score [7] | PBM binding z-score [8]
1 | TCTCGGAGGACACGCAAGGTCAGAGCTCGACATC | 3.96 | 3.16 | 3.84 | 1.23 | 2.01 | 4.25 | 2.64 | 1.06
2 | CAGCCTACGTCAGGGCCAGTATAGGAGGAACGTT | -0.0418 | -0.371 | -0.021 | -0.885 | -0.169 | -0.415 | -0.292 | -0.285
3 | CCTGCTAGGTCATGGTCAACTAATCTACAGTATG | 3.37 | 4.23 | 5.18 | 1.75 | 2.88 | 3.26 | 1.41 | 0.335
4 | CCTGCTACGTCATGGTCAGCTAATCTACAGTATG | -0.0724 | 0.00255 | -0.0549 | 0.43 | -0.184 | -0.381 | -0.695 | -0.512
5 | GCTGCTAGGTCAACTGATGGTCAGGTAAAGCTCG | 3.83 | 5.13 | 5.23 | 1.6 | 3 | 3.27 | 1.76 | 0.0826
6 | CCGACTGGGGCGGAAAGGTTACCATACCATCCGG | 2.17 | 1.49 | 0.882 | -1.21 | 1.76 | 1 | -0.282 | -0.201
7 | CCTACTGGGCCAAAATGGTCATTGATGCCGATAA | 0.177 | 0.104 | 0.0823 | -0.811 | -0.05 | -0.37 | -0.637 | -0.747
8 | GCGACTGGGGCAAAGCAGGTTCCCATAAGGTTGG | 0.109 | -0.179 | 0.0897 | -0.512 | -0.314 | 1.38 | -0.261 | -0.513
9 | CCTTACGGGTCACTCCAGGTTATAGAATCGGAGT | 3.06 | 4.57 | 4.54 | 1.91 | 4.61 | 5.18 | 0.576 | 1.39
10 | TCTCGGAGGACACGAAAGATCAGAGCTCGACATC | 0.303 | 0.634 | 1.18 | 0.716 | 0.321 | 1.2 | 0.159 | -0.53
11 | TTACCAAGGTGTAAGGTCGTTGATGCACGCCTTG | 0.961 | 0.528 | 0.368 | 0.411 | 1.35 | 2.49 | 1.59 | 1.62
12 | TCTAGCATGCCAGAGGGTCACTCAAGAGGTACGG | 2.71 | 2.48 | 2.22 | 0.0251 | 2.7 | 1.7 | -0.281 | 0.555
13 | ATATGTAGGTTTAGGGTCATTCAGGTTGGTTCGC | 3.05 | 3.53 | 2.43 | 2.74 | 4.4 | 4.23 | 4.2 | 4.83
14 | ATCGAGAGGTCGAAGGTGAGTATACCCACCCGAA | 1.46 | 3.28 | 2.62 | 1.02 | 4.3 | 1.82 | -0.366 | 0.783
15 | CCTAGTAGGCCAATCTGGGTCACTCAAGGCTTGA | 2.52 | 1.43 | 1.67 | -0.0412 | 0.813 | 3.89 | 0.525 | -0.107
16 | CCGAGTGGGGCATAAGGTTACCATAAGCCAGCCC | 1.32 | 1.46 | 0.809 | -0.545 | 1.22 | 2.01 | 1.09 | 0.036
17 | CCTACTGGGCCAAAAAGGTGATTGATGCCGATAA | 0.483 | 0.0442 | 0.047 | -0.635 | -0.0112 | 0.0456 | -0.353 | -0.114
18 | ATATGTAGGTTAAGGGTCGTTCAGGTTGGTTCGC | 2.6 | 2.82 | 1.63 | 1.64 | 3.9 | 2.48 | 1.75 | 2.58
19 | CCTAGCATGCCAATCTGGGTCACTCAAGGCTTGA | 1.86 | 0.768 | 0.691 | 0.255 | 0.917 | 2.93 | 0.266 | -0.104
20 | GCTTGTAGATCAAGGTTAAGGAAGACTAAGCTAA | 0.296 | 0.309 | 0.222 | -0.171 | 0.702 | 1.25 | -0.259 | -0.459
21 | CCTCGGAGGACAACAGGAGGTCAGAGTTGCCAGA | 3.77 | 3.42 | 3.26 | 0.349 | 2 | 3.08 | 1.6 | 1.5
22 | CCTACTGTGCCATCAGGTCATTGATATCAACGTT | 2.98 | 2.18 | 1.93 | 1.69 | 1.53 | 3.64 | 3.95 | 2.39
23 | AATACAGGGTCACTAGGCCAGACTAGGTACGAAT | 3.25 | 5.28 | 4.68 | 2.72 | 5.35 | 3.44 | 1.22 | 2.17
24 | CCAGACAGGTGAGAAGGTATCTCAGCCTCGATTA | -0.0686 | 0.015 | 0.26 | 0.0467 | 0.0793 | -0.219 | -0.183 | -0.56
25 | CCTACTGGGGCAAGGTCATTGATCAGTCAAAGCA | 3.3 | 4.12 | 3.61 | 1.28 | 3.54 | 3.25 | 1.6 | 3.27
26 | TATACAGGGTCAAAGGCAAGAGTACGAATGTCGA | 3.28 | 5.58 | 5.01 | 3.09 | 6.4 | 3.48 | 1.05 | 3.39
